Measured values reported in ChEMBL document CHEMBL1961873, “Compounds: GSK PKIS; Assays: Nanosyn kinase panel” (2012).

Key:
[1] = biological target: T1, Inhibitor of nuclear factor kappa-B kinase subunit epsilon (Homo sapiens) (UniProt Q14164); details: at 1 µM;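 further: reported values are averaged percent inhibition figures against human IKKε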
T1 sequence (whole entry): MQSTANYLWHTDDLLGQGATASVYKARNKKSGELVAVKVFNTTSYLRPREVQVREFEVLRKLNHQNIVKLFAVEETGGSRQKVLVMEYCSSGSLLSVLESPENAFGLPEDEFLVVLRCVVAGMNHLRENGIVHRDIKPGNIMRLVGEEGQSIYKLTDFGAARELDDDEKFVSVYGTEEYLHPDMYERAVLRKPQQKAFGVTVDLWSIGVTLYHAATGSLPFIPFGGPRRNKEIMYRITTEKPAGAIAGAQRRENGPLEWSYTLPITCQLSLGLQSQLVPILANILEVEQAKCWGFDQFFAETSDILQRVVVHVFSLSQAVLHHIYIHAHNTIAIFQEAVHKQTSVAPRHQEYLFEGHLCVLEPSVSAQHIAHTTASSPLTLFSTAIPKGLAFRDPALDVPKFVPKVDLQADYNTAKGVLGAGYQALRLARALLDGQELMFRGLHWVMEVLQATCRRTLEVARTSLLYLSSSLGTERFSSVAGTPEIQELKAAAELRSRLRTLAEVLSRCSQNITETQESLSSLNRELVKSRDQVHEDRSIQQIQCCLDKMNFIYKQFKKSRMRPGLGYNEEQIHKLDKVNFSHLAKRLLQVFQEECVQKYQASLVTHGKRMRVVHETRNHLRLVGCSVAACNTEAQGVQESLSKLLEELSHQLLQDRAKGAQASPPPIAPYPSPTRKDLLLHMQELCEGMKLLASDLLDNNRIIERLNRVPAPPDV

[2] = biological target: T2, Serine/threonine-protein kinase Nek1 (Homo sapiens) (UniProt Q96PY6); details: at 0.1 µM
T2 sequence (whole entry): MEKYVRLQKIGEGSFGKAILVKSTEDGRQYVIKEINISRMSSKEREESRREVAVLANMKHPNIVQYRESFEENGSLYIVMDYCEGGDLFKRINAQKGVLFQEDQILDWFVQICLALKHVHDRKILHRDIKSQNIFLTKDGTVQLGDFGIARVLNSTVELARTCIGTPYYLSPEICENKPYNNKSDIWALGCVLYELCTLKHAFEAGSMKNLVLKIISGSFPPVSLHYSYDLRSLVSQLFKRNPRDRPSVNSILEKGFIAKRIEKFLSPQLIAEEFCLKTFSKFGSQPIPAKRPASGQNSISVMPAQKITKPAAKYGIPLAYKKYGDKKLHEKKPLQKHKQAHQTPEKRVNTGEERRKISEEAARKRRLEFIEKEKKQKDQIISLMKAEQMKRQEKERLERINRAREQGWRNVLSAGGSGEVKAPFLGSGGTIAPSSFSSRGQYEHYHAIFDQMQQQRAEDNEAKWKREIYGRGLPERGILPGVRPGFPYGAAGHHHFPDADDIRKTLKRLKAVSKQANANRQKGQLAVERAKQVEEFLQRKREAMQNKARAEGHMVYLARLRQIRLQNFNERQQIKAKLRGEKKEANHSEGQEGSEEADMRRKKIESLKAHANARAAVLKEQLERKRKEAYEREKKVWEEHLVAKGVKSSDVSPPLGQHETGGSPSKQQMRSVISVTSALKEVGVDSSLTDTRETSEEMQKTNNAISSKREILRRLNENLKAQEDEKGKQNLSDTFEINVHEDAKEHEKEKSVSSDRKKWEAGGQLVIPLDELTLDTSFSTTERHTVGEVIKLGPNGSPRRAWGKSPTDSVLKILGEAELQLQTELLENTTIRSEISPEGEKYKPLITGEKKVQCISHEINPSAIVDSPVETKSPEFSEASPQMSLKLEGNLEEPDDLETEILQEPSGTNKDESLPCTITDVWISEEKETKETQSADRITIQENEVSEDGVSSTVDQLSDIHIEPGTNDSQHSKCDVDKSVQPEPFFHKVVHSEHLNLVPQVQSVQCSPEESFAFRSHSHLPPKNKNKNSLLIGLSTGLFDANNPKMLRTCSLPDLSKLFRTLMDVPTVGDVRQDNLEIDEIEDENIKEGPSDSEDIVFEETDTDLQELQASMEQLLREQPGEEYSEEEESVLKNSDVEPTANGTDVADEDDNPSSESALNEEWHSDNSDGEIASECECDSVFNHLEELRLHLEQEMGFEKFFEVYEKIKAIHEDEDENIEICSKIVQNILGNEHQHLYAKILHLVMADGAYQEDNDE

[3] = biological target: T2, Serine/threonine-protein kinase Nek1 (Homo sapiens); details: at 1 µM
[4] = biological target: T3, Serine/threonine-protein kinase Nek2 (Homo sapiens) (UniProt P51955); details: at 0.1 µM
T3 sequence (whole entry): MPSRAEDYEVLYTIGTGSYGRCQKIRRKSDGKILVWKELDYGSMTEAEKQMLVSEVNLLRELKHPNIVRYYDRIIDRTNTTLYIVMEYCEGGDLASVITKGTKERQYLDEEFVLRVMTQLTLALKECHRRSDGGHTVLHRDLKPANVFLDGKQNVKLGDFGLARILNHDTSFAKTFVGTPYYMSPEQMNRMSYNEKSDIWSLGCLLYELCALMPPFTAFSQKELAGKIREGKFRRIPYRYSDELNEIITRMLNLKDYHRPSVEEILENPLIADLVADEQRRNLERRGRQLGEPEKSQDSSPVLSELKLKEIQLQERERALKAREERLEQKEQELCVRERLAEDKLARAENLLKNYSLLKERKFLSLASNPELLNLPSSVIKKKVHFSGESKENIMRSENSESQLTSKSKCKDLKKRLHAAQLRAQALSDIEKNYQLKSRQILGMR

[5] = biological target: T3, Serine/threonine-protein kinase Nek2 (Homo sapiens); details: at 1 µM
[6] = biological target: Serine/threonine-protein kinase Nek6 (Homo sapiens) (UniProt Q9HC98); details: at 0.1 µM
Chain of Serine/threonine-protein kinase Nek6 (Homo sapiens) (Q9HC98 whole entry): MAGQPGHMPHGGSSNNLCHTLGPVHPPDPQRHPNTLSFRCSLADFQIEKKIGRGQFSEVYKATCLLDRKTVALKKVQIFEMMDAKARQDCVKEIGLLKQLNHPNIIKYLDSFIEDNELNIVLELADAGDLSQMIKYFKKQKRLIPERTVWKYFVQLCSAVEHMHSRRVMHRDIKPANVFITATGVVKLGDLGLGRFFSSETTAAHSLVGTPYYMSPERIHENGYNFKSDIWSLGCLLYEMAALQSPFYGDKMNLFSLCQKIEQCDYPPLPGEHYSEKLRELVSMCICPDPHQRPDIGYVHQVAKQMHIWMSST

[7] = biological target: Serine/threonine-protein kinase Nek6 (Homo sapiens) (UniProt Q9HC98); details: at 1 µM
[8] = biological target: Serine/threonine-protein kinase Nek7 (Homo sapiens) (UniProt Q8TDX7); details: at 0.1 µM
Chain of Serine/threonine-protein kinase Nek7 (Homo sapiens) (Q8TDX7 whole entry, looked up): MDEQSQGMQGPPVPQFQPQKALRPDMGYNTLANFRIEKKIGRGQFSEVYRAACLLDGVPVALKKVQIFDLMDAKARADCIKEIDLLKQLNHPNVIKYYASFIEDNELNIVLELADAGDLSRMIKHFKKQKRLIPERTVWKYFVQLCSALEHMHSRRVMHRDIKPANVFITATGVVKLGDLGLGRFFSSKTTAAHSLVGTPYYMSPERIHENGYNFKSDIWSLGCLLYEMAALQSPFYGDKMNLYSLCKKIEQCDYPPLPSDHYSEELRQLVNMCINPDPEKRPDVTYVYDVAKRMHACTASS

[9] = biological target: Serine/threonine-protein kinase Nek7 (Homo sapiens) (UniProt Q8TDX7); details: at 1 µM
[10] = biological target: T4, Serine/threonine-protein kinase Nek9 (Homo sapiens) (UniProt Q8TD19); details: at 0.1 µM
T4 sequence (whole entry): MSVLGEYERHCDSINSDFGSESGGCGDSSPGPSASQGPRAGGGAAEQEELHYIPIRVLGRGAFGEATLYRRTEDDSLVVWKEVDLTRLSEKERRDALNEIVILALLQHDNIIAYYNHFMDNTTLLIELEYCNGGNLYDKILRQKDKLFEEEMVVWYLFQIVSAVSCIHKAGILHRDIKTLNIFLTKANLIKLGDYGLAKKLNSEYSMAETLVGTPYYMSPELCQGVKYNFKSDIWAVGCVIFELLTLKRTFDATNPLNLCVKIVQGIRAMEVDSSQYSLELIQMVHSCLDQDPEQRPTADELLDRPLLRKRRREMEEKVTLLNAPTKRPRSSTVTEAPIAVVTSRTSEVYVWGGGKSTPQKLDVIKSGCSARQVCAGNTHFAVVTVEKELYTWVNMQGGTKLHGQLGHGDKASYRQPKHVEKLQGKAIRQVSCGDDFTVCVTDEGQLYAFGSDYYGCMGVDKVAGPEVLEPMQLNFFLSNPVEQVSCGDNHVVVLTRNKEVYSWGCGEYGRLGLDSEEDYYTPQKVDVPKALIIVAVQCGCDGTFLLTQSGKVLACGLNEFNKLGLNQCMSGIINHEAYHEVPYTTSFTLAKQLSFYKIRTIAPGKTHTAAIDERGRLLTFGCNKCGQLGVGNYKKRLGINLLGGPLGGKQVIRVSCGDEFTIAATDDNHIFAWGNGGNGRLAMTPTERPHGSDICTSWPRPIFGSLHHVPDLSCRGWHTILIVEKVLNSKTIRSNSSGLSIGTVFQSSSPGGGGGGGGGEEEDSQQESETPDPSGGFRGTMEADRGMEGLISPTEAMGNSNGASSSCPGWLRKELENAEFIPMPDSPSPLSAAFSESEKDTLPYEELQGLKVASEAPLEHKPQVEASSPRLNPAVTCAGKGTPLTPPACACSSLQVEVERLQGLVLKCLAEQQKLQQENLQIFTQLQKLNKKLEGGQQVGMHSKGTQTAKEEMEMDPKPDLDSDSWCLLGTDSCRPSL

[11] = biological target: T4, Serine/threonine-protein kinase Nek9 (Homo sapiens); details: at 1 µM
[12] = biological target: Serine/threonine-protein kinase PLK1 (Homo sapiens) (UniProt P53350); details: at 0.1 µM
Chain of Serine/threonine-protein kinase PLK1 (Homo sapiens) (P53350 whole entry): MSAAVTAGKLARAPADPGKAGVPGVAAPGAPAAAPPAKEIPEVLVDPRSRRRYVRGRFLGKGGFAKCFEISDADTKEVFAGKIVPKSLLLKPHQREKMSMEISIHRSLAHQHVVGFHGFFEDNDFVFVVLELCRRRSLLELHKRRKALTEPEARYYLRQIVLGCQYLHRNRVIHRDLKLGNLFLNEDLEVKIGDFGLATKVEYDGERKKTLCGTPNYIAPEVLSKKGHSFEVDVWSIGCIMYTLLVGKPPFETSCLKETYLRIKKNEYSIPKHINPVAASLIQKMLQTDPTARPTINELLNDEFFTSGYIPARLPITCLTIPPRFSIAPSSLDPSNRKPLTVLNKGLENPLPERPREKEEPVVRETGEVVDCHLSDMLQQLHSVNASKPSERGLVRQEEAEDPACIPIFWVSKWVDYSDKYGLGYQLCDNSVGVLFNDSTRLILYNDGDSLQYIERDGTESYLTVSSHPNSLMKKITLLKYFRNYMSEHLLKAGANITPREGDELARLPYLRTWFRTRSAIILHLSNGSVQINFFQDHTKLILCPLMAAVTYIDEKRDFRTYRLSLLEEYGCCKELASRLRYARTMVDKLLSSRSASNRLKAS

[13] = biological target: Serine/threonine-protein kinase PLK1 (Homo sapiens) (UniProt P53350); details: at 1 µM
[14] = biological target: T5, Dual specificity protein kinase TTK (Homo sapiens) (UniProt P33981); details: at 0.1 µM
T5 sequence (whole entry): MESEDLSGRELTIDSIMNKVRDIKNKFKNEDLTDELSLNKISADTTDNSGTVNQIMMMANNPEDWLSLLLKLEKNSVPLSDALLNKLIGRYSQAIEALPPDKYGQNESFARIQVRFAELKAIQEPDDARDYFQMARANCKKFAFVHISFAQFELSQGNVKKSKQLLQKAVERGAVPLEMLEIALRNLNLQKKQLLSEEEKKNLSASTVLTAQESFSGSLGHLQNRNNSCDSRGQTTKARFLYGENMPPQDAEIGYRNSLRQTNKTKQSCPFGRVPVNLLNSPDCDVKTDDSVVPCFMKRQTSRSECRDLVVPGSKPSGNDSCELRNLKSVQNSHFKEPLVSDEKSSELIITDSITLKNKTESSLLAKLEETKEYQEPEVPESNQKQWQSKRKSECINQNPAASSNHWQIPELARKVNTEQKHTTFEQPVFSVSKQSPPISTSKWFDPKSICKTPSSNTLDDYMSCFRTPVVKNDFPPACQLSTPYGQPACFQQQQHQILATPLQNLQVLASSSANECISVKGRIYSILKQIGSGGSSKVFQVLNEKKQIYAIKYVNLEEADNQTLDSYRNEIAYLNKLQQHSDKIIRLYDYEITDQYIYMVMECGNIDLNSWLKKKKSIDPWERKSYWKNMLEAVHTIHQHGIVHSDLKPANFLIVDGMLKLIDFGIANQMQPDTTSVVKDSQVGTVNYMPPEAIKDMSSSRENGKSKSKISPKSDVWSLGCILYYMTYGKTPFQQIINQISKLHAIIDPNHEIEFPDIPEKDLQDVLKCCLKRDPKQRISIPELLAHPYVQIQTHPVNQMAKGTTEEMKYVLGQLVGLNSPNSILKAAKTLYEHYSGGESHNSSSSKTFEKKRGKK

[15] = tested on: T6, Receptor-type tyrosine-protein kinase FLT3 (Homo sapiens), P36888 [D835Y]; details: at 1 µM
T6 sequence (whole entry): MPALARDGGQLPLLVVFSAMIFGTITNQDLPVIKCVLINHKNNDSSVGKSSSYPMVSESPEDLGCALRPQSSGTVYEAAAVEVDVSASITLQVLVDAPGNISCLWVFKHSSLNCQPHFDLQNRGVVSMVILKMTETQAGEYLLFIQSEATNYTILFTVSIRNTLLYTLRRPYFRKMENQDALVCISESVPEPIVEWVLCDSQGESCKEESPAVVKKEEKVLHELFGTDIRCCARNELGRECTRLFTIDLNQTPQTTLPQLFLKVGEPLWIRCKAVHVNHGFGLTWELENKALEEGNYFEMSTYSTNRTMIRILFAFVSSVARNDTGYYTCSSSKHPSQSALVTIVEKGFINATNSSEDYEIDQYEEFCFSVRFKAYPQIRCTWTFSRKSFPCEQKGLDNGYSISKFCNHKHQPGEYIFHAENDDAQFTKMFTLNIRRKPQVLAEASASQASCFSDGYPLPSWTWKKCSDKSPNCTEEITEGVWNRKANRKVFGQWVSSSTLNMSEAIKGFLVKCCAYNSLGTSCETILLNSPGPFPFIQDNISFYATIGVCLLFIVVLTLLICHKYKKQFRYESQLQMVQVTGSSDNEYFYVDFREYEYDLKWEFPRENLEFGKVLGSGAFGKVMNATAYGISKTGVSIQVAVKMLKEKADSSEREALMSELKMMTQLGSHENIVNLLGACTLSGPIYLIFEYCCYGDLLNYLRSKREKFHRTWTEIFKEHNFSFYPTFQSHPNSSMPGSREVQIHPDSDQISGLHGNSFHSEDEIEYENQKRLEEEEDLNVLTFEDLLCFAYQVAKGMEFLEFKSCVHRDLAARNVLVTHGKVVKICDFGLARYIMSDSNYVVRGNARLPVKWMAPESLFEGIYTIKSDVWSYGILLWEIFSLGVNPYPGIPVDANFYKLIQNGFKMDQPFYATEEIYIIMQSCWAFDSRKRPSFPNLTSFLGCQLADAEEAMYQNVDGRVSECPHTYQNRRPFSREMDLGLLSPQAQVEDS

[16] = biological target: Vascular endothelial growth factor receptor 3 (Homo sapiens) (UniProt P35916); details: at 0.1 µM
Chain of Vascular endothelial growth factor receptor 3 (Homo sapiens) (P35916 whole entry): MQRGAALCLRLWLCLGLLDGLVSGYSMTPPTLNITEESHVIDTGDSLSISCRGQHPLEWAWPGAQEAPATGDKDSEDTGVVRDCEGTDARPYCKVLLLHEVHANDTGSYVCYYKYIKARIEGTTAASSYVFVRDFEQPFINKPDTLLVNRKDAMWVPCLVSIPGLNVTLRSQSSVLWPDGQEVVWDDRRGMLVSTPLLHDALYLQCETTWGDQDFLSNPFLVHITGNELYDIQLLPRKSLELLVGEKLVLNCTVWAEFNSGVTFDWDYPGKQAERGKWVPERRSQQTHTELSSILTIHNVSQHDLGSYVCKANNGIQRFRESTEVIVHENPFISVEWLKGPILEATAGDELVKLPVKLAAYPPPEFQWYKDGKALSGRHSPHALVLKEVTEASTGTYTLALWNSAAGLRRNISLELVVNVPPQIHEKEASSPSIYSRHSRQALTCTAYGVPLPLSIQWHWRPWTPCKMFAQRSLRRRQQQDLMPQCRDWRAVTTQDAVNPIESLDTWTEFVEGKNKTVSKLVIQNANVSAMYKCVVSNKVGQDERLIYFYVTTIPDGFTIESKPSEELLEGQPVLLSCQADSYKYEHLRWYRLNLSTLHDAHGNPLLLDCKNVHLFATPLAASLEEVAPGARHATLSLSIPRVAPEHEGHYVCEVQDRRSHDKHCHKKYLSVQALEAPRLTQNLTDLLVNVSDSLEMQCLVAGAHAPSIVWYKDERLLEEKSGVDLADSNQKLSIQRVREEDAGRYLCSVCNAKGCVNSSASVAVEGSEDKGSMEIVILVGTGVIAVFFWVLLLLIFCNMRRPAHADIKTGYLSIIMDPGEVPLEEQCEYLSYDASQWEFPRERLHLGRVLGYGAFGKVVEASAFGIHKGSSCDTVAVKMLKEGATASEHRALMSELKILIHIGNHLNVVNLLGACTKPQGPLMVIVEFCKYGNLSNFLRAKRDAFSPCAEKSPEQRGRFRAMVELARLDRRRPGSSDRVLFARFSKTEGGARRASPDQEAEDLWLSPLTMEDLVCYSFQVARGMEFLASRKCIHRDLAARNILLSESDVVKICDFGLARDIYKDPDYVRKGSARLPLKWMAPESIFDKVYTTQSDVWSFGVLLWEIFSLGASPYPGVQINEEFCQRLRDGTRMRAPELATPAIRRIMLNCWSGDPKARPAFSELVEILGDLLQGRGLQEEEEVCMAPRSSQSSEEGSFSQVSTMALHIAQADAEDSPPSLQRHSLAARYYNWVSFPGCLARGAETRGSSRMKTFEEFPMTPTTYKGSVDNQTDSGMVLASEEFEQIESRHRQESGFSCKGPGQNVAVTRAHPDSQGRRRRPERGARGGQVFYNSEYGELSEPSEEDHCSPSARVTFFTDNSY

[17] = biological target: Vascular endothelial growth factor receptor 3 (Homo sapiens) (UniProt P35916); details: at 1 µM
[18] = biological target: Macrophage colony-stimulating factor 1 receptor (Homo sapiens) (UniProt P07333); details: at 0.1 µM
Chain of Macrophage colony-stimulating factor 1 receptor (Homo sapiens) (P07333 whole entry): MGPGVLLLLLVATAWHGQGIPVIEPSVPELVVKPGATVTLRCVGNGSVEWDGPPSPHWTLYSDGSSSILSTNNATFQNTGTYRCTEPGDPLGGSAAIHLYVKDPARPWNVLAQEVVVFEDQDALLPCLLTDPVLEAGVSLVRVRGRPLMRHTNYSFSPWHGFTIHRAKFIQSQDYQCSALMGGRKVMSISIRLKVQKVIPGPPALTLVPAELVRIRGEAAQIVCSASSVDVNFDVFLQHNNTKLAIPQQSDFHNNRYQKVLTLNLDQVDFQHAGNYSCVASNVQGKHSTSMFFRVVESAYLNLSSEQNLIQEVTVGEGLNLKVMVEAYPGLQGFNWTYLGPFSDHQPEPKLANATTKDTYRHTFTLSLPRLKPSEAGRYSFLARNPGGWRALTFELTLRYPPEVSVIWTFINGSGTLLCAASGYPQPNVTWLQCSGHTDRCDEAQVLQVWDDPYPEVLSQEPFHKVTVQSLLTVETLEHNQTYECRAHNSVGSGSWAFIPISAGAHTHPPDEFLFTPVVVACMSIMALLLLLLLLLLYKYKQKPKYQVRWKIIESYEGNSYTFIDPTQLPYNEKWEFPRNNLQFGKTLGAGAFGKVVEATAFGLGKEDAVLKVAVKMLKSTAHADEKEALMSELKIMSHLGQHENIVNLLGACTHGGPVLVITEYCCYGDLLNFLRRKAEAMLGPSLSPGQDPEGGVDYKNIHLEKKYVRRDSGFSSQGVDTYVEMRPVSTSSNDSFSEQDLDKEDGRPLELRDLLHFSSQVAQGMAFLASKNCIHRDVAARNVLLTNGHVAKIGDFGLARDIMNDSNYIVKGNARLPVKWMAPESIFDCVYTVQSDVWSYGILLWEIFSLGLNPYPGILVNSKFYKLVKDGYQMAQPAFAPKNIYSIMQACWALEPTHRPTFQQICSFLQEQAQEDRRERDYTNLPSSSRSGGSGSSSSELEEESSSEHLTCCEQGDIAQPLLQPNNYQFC

[19] = biological target: Macrophage colony-stimulating factor 1 receptor (Homo sapiens) (UniProt P07333); details: at 1 µM
[20] = biological target: Tyrosine-protein kinase Fyn (Homo sapiens) (UniProt P06241); details: at 0.1 µM
Chain of Tyrosine-protein kinase Fyn (Homo sapiens) (P06241 2-537 limits assumed): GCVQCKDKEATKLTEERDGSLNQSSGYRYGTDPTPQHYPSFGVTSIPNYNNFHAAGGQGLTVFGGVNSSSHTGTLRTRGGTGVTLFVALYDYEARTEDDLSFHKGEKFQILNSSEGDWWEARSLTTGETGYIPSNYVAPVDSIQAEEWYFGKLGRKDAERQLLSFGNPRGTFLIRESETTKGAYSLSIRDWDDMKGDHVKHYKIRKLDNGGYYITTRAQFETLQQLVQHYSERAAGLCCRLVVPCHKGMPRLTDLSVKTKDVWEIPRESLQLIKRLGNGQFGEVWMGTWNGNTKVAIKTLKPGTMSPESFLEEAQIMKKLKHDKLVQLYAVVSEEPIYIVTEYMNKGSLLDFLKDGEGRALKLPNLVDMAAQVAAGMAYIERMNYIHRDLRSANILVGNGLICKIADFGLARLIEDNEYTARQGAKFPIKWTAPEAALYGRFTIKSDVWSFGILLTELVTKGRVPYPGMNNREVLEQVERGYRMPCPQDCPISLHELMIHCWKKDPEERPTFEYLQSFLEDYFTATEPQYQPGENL

COc1ccc(-c2nn3ncccc3c2-c2ccnc(Nc3ccc(F)c(F)c3)n2)cc1
inhibition [1]: 88.2%
inhibition [2]: 1.08%
inhibition [3]: 2.15%
inhibition [4]: 3.89%
inhibition [5]: 2.89%
inhibition [6]: 3.33%
inhibition [7]: 5.18%
inhibition [8]: 3.7%
inhibition [9]: 4.42%
inhibition [10]: 7.45%
inhibition [11]: 7.17%
inhibition [12]: 1.8%
inhibition [13]: 2.27%
inhibition [14]: 15.1%
inhibition [15]: 2.1%
inhibition [16]: 4.09%
inhibition [17]: 8.94%
inhibition [18]: 5.19%
inhibition [19]: 14.8%
inhibition [20]: 2.85%
